Screens: PubChem, National Center for Advancing Translational Sciences (NCATS)
Sampled rows, rich in hits. Any-hit rate of the full collection: about 8.1%.
SW480 rerep: DNA re-replication induction in SW480 cells | SW480 DNA re-replication, Hoechst DNA content imaging, 48 h | Potency, µM (doses to about 46.1 µM), for inactives: at the top dose re-replication activation, actives largely listed as activators | actives 1.8% (n = 340,000) | AID 624297; also: % of control where 0% means no effect; nearly all actives have a fitted effect of over 55% in size
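Cells (250 per well) received 23 nL compound or DMSO by pin tool and were kept 48 hr at 37 C, 5% CO2. Nuclei were then stained with Hoechst for 40 min and scanned for DNA content.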
ELG1 repair inh: inhibitors of ELG1-dependent DNA repair in HEK293T cells | HEK293T ELG1-luciferase reporter, luminescence, 16 h; DNA damage induced by 5-fluorouridine | Potency, µM (series often up to 46.1 µM), for the others: at the highest dose activity change, negative = inhibition, actives largely listed as inhibitors | actives 2.3% (n = 330,000) | AID 504467; also: % is scaled to controls: 0 for no effect and ±100 for the full control effect; nearly all actives have a fitted effect of over 55% in size
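Quantitative HTS, concentration-response format. 2,000 cells/well co-treated with 5-fluorouridine and compound, 16 hr in 5% CO2 at 37 °C; ONE-Glo luminescence read after 30 min.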
KB-V1 MDR tox: kills drug-selected multidrug resistant KB-V1 cells | KB-V1 MDR cells viability, CellTiter-Glo, 72 h | Potency, µM (top dose mostly 46.1 µM), actives largely listed as cytotoxic | AID 1347076 | actives 3.4% (n = 400,000); also: % is scaled to controls: 0 for no effect and ±100 for the full control effect; nearly all actives have a fitted effect of over 60% in size
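Compound-treated KB-V1 multidrug-resistant cells, 72 h, 37 degrees C; viability by CellTiter-Glo. Fitted qHTS curves give the values.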
MCF10A rerep: induces DNA re-replication in MCF 10a normal breast cells; MCF 10A DNA re-replication, Hoechst nuclear intensity, 48 h; Potency, µM (titrated, usually from 46.1 µM), for inactives: top-dose activity, positive = re-replication, usual class: activators; actives 2.9% (n = 350,000); AID 624296; also: % of control where 0% means no effect; nearly all actives have a fitted effect of over 50% in size
KB-3-1 cytotox: kills parental KB-3-1 adenocarcinoma cells | KB-3-1 viability, CellTiter-Glo ATP luminescence, 72 h | Potency, µM (series often up to 46.1 µM), usual class: cytotoxic | actives 1.4% (n = 400,000) | AID 1347075; also: % is scaled to controls: 0 for no effect and ±100 for the full control effect; nearly all actives have a fitted effect of over 60% in size
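Cells are dispensed, compounds pinned in, plates held at 37 °C for 72 h, then CellTiter-Glo is added and luminescence read after 10 minutes. Cell line: parental KB-3-1 in phenol-red-free DMEM, 10% FBS.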
* hit, by the source's call; i = inactive; ? = inconclusive; / = not tested or not shown; ! = repeats disagree; [ ] = dose if it differs, or a comment. Calls follow the shape of the dose curve; as a rule, active = well fitted curve in the direction sought with a large enough effect; inconclusive = small, poorly fitted or top-dose-only effect, or another doubt; inactive = no such curve, though single readings can be large; an effect the other way counts as inactive or inconclusive. Potency is read from the fitted curve at half-maximal effect.

SMILES	SW480 rerep	ELG1 repair inh	KB-V1 MDR tox	MCF10A rerep	KB-3-1 cytotox
COCc1cc(=O)n2[nH]c(C)cc2n1	-7.1%	18.5%	i	-6.3%	i
N#C/C(=C\c1c(N2CCOCC2)nc2ccccn2c1=O)C(=O)NC1CCS(=O)(=O)C1 (configuration not stated)	?	?	i	5.8µM*	i
O=S(=O)(c1cccs1)N1CCN(CC(O)COc2cccc(Br)c2)CC1 (configuration not stated)	?	20.6µM*	14.6µM*	14.0%	?
COc1ccc2c(c1OC)CN(C)CCc1cc3c(cc1C(O)C2)OCO3 (configuration not stated)	-3.1%	-3.6%	i	12.0%	i
N#Cc1ccccc1S(=O)(=O)N1CCN(C(=O)CCc2ccccc2)CC1	-19.0%	15.9%	?	13.9%	i
COc1ccc(CCN2C(=O)c3[nH]nc(-c4ccccc4O)c3C2c2cccc(Cl)c2)cc1 (configuration not stated)	4.0%[9.22 µM]	?	?	?	18.4µM*
COc1cccc(-c2nc(NC3CCCC3)c3ccccc3n2)c1O	1.2%	23.1µM*	i	?	i
Cn1c(N2CCCC2)nc2c1c(=O)n(Cc1ccc(Cl)cc1)c(=O)n2C	-3.2%	20.6µM*	?	6.1%	i
COC(=O)c1sc(N)c(C(=O)OC)c1COC(=O)C1CC(=O)N(Cc2ccco2)C1 (configuration not stated)	-4.1%	8.2µM*	i	5.9%	i
Cc1ccc(S(=O)(=O)NCCC(=O)NCc2ccccc2)cc1	1.8%	-3.7%	i	3.1%	i
COc1ccc(N(CC(=O)Nc2ccccc2C(=O)NCC(C)C)S(C)(=O)=O)cc1	18.4µM*	-11.4%	i	-5.0%	i
Cc1cccc(NC(=O)COc2cccc3c2CCN(C)C3=O)c1C	-2.7%	?	?	0.2%	i
O=C(NCC(c1cccs1)N1CCOCC1)C1CCN(S(=O)(=O)c2c(Cl)cccc2Cl)CC1 (configuration not stated)	-4.2%	-6.3%	?	7.0%	i
N=c1ccn(CC(=O)c2ccc(-c3ccccc3)cc2)cc1	-6.2%	?	i	7.5%	5.17µM*
O=C(O)/C=C\C(=O)Nc1ccccc1C(=O)N1CCN(c2ccc(Cl)cc2)CC1	-6.7%	0.3%	i	0.3%	i
COc1ccc(CCNC(=O)CN2C(=O)NC(c3ccccc3)(c3ccccc3)C2=O)cc1	-0.2%	25.9µM*	/	-3.7%	/
CCn1c(CNc2nc3ccccc3n2C(C)C)nc2ccccc21	-0.7%	0.1%	11.6µM*	-4.1%	i
CCOC(=O)C1=C(N)n2c(s/c(=C\c3ccco3)c2=O)=C(C(=O)OC(C)C)C1c1ccco1 (configuration not stated)	14.7%	?	i	2.8%	i
CC(=O)c1ccc(NC(=O)CN2CCN(c3ncccn3)CC2)cc1	0.9%	-4.7%	i	-6.5%	i
CCn1c2ccccc2c2cc(NC(=O)C(C)C)ccc21	-5.0%	?	?	-5.5%	i
CC(CCc1ccc(O)cc1)NC1c2ccccc2-c2ccccc21 (configuration not stated)	14.7%	12.4%	i	11.7%	i
CCN1CCN(S(=O)(=O)c2ccc(Cl)c(C(=O)Nc3ccccc3N3CCCCC3)c2)CC1	?	0.1%	i	?	?
Cn1nc(SCc2ccccc2)c(=O)[nH]c1=O	/	/	i	/	i
COc1ccccc1-c1nnc(NC(=O)c2ccc(S(=O)(=O)N(C)Cc3ccccc3)cc2)o1	20.6µM*	?	5.17µM*	?	?
O=S(=O)(Nc1ccccc1N1CCOCC1)c1ccc(Cl)cc1	?	9.4%	?	-3.6%	i
SMILES	SW480 rerep	ELG1 repair inh	KB-V1 MDR tox	MCF10A rerep	KB-3-1 cytotox
CC(=O)/C(N=Nc1ccc(C(=O)O)cc1[N+](=O)[O-])=C(\C)O	-21.8%	4.9%	?	5.8%	i
COc1cccc(CC2(CO)CCCN(Cc3ccccc3Cl)C2)c1 (configuration not stated)	-10.0%	-10.2%	?	4.61µM*	i
COc1cc(CNCc2ccncc2)cc(Br)c1OCc1ccccc1F	-1.6%	-18.3%	3.66µM*	1.6%	4.11µM*
Cc1ccc([C@H]2C[C@@H](n3cc(COC(=O)c4ccccc4)nn3)[C@H](O)CN2CC2CCCCC2)cc1	/	/	?	/	i
CCOC(=O)C1=CN(Cc2cccc(F)c2)S(=O)(=O)N(CC)C1c1ccc(F)c(Cl)c1 (configuration not stated)	12.6%[9.22 µM]	0.3%	?	15.2%	?
CCN(CC)c1ccc(/C=C/c2ccncc2)cc1	/	/	i	/	0.517µM*
Cn1c(SCC(=O)N/N=C/c2cc([N+](=O)[O-])ccc2O)nnc1-c1ccccc1	?	9.2µM*	i	2.9%	?
COc1ccccc1[C@]1(C)ON(c2ccccc2C(F)(F)F)C1=O	9.3%	20.6µM*	?	14.2%	i
Cc1cccc(Nc2nc(N)c([N+](=O)[O-])c(NCc3ccccc3)n2)c1	?	?	18.4µM*	18.4µM*	i
Cc1ccc(C(=O)Cn2nnc3c(sc4nc5c(c(-c6ccccc6)c43)CCC5)c2=O)cc1	-1.3%	-14.3%	i	19.0%	i
Cc1onc(-c2ccccc2Cl)c1C(=O)Nc1sc2c(c1C(N)=O)CCC(C)C2 (configuration not stated)	?	?	23.1µM*	29.4%	?
CCOc1ccc(C2c3c(-c4ccccc4O)n[nH]c3C(=O)N2Cc2ccncc2)cc1 (configuration not stated)	/	/	i	/	?
Cc1ccc2c(C)c(C(=O)NCC(c3ccc(Cl)cc3)N3CCOCC3)oc2c1 (configuration not stated)	/	/	i	/	i
CCOC(=O)c1nc(Nc2ccc(Nc3ccccc3)cc2)c2ccccc2n1	-3.6%	7.3µM*	?	?	?
CC(C)Cn1cnc2c(SCc3ccccc3)nc(N)nc21	-0.9%	/	i	12.7%	i
CC(=O)Nc1nnc(COc2ccccc2)s1	18.4µM*	?	i	-1.6%	i
O=C(COc1ccccc1Br)NC1CC1	7.8%	?	i	-2.2%	i
Cc1ccc(S(=O)(=O)Nc2ccc3nc(C)oc3c2)cc1	0.4%	/	2.91µM*	9.9%	?
O=C(c1ccc(Cl)cc1)N1CCc2ccccc21	11.4%	28.1%	i	-13.0%	i
O=C(NCC1CCCO1)c1cc2n(n1)C(C(F)(F)F)CC(c1ccc(F)cc1)N2 (configuration not stated)	-5.4%	-3.3%	20.6µM*	10.5%	i
Cc1ccc(-c2c3c(nc4sc(C(N)=O)c(N)c24)CCC3)cc1	24.2%	?	?	11.6µM*	i
CC(C)NC(=O)N(C)C[C@H]1Oc2c(NC(=O)Nc3ccc(C(F)(F)F)cc3)cccc2C(=O)N([C@H](C)CO)C[C@@H]1C	-39.1%[9.22 µM]	-20.2%	?	12.2%	i
